Assay outcomes from PubChem.
HEK293 tox – cytotoxic compounds in HEK 293 cells | HEK 293 viability, ATP luminescence (CellTiter-Glo), 48-72 h | Potency, µM (series often up to 115 µM), for inactives: top-dose activity change, negative = cytotoxicity, hits mostly inhibitors | 94,000 compounds, 6.6% hits; also: nearly all actives have a fitted effect of over 60% in size
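HEK 293 cells at 250 cells/well were exposed to compounds by pintool transfer for 48 or 72 hr at 37 degree Celsius, 5% CO2. Viability was read as ATP-coupled luminescence with CellTiter-Glo after 10 min at room temperature.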
hNpr1 antagonist – human Npr1 receptor antagonism; P16066; HEK293 hNpr1 GloSensor cGMP, ANP-stimulated luminescence; Potency, µM (top dose mostly 46.3 µM), inactives show top-dose activity change, negative = inhibition, actives largely listed as inhibitors; 76,000 compounds, 1.6% hits; AID 1347048; calls by dose curve; also: nearly all actives have a fitted effect of over 60% in size
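Compound pre-incubated 30 min at room temperature on GloSensor-loaded HEK293 cells stably carrying hNpr1 and the pGS-40F cGMP biosensor. Stimulation uses hNppA at 0.1 nM final; luminescence is taken at baseline and 20 min post-agonist.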
3T3 cytotox – cytotoxic compounds in NIH 3T3 cells; NIH 3T3 viability, CellTiter-Glo ATP luminescence, 48-72 h; Potency, µM (series often up to 96.7 µM), inactives show at the highest dose activity change, negative = cytotoxicity, hits mostly inhibitors; 94,000 compounds, 4.3% hits; AID 1345082; also: nearly all actives have a fitted effect of over 55% in size
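Cells were seeded at 400 per well, treated with pin-transferred compound, and kept 48 or 72 hr at 37 °C before CellTiter-Glo addition and luminescence imaging of cellular ATP.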
FLuc inh – inhibitors of firefly (Photinus pyralis) luciferase | P08659 | purified P. pyralis luciferase, luminescence, biochemical | Potency, µM (top dose mostly 115 µM), hits mostly inhibitors | 76,000 compounds, 2.5% hits; also: nearly all actives have a fitted effect of over 65% in size
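Purified P. pyralis luciferase (10nM final) in 50mM Tris acetate pH 7.5, 10mM Mg acetate, 0.01% Tween-20, 0.05% BSA with 10uM D-luciferin and 10uM ATP. Compounds titrated qHTS. Luminescence imaged on CCD.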
Active calls of the source: *; i = inactive; ? = inconclusive; . = no result shown; [ ] = remark or other dose. The list is not random: actives were taken first. Their share in the collection is about 11%. Unless noted, calls follow the shape of the dose curve; as a rule, active = well fitted curve in the direction sought with a large enough effect; inconclusive = small, poorly fitted or top-dose-only effect, or another doubt; inactive = no such curve, though single readings can be large; an effect the other way counts as inactive or inconclusive. % is scaled to controls: 0 for no effect and ±100 for the full control effect; potency is read from the fitted curve at half-maximal effect.

SMILES	HEK293 tox	hNpr1 antagonist	3T3 cytotox	FLuc inh
CN(Cc1ccccc1)C(=O)CN1C(=O)COc2ccc(C(=O)COc3ccccc3F)cc21	50.1µM*	-1.9%	-29.6%	i
Cc1ccc2nc(CO[C@H]3CN(C(=O)C4CCOCC4)C[C@H]3F)[nH]c2c1	-8.3%[172 µM]	-2.6%[70.6 µM]	2.6%[138 µM]	i
Cn1ccc2c(C(=O)NCC3CCC(=O)N3)nc(-c3ccccc3)cc21 (centres undefined)	-24.2%[172 µM]	-1.9%[70.6 µM]	50.1µM*	i
CCOC(=O)C1(Cc2ccc(Cl)cc2)CCN(Cc2ccc(OC)cc2O)CC1	?	?	?	i
CCN1C(=O)C2CC3(CCN(Cc4ccc5c(c4)CCO5)CC3)CN2C1=O (centres undefined)	?	.	-23.0%	.
COc1ccc(C(=O)Nc2ccc3n(c2=O)C[C@H]2C[C@@H]3CN(S(=O)(=O)c3ccc(OC)cc3)C2)cc1	?	-2.1%	-21.3%	8.91µM*
O=S(=O)(c1ccccc1)N1CCC(F)(c2nc(-c3ccncc3)no2)CC1	31.6µM*	.	?	.
Cc1cc(C)cc(-c2ccc(CN3CCCC(NC(=O)N(C)C)C3)cc2)c1 (centres undefined)	31.6µM*	.	?	.
COc1ccc2nc([C@H]3CCN(C(=O)c4ccccc4)C3)[nH]c2c1	-15.4%[172 µM]	4.0%[70.6 µM]	-13.9%[174 µM]	i
O=C(NC[C@H]1O[C@H](Cc2cc(-c3ccc(F)cc3)on2)CC[C@@H]1O)c1ccccc1F	-29.8%[172 µM]	?	-25.8%[138 µM]	22.4µM*
O=C(NCC1CC1)c1nc2c(o1)CCN(Cc1cccc(F)c1)CC2	?	?	?	i
COc1ccc([C@H]2C[C@@H](O)[C@@H](O)[C@@H]2NC(=O)c2nc3ccccc3s2)cc1	?	-26.0%[70.6 µM]	-26.6%[138 µM]	44.7µM*
Cn1nc(C2CCCN(C(=O)Nc3ccc4c(c3)OCCO4)C2)n(C2CCCC2)c1=O (centres undefined)	12.1%	-1.8%	2.0%	31.6µM*
Cc1ccc(NC(=O)Cn2c(N3CCCCC3)nc(C)c(C)c2=O)cc1C	22.4µM*	-1.1%	?	i
Cc1ccc(CNC(=O)N2CCCC(c3nn(C)c(=O)n3Cc3ccccc3)C2)cc1 (centres undefined)	-0.2%	-0.3%	-12.1%	i
COC(=O)c1cccc2nc([C@H]3CCN(Cc4ccccc4C)C3)oc12	89.1µM*	3.5%[70.6 µM]	?	i
COc1cccc(-c2ccnc(-c3nnc(C)n3C3CCCCC3)c2)c1	70.8µM*	-0.2%[70.6 µM]	89.1µM*	i
COC[C@@H]1CN(C(=O)c2cc3ccccc3[nH]2)C[C@H]1c1ccccn1	?	1.8%	-9.3%	i
CC(=O)Nc1cccc(-c2n[nH]c3c2CC(=O)N(Cc2ccccc2)C3)c1	100µM*	-25.8%[70.6 µM]	?	i
COCCN1C(=O)CS(=O)(=O)C12CCN(C(=O)c1cccc(OC)c1)CC2	-11.1%	3.0%	-20.0%	i
CN(Cc1ccccc1)Cc1cn([C@H]2CO[C@H]3[C@@H]2OC[C@@H]3NCc2ccccc2)nn1	?	-1.8%[70.6 µM]	?	i
COC(=O)[C@@H]1Cc2c([nH]c3ccccc23)[C@@H]2C[C@@H](NCCNC(C)=O)C[C@@H](c3ccc(F)c(F)c3)N12	31.6µM*	5.1%	31.6µM*	i
COc1ncccc1-c1n[nH]c2c1CC(=O)N(Cc1ccccc1)C2	-19.9%[172 µM]	-7.9%[70.6 µM]	25.1µM*	i
O=C(Cc1c[nH]c2ncc(-c3cccnc3)cc12)NC1CCC1	?	9.6%[70.6 µM]	28.2µM*	i
O=C(NCc1cccc(Cl)c1)c1ccc2oc(-c3ccccn3)nc2c1	?	.	-25.2%	.
N#Cc1cccc(CN2CCOC[C@H]2c2ncc(-c3ccccc3)[nH]2)c1	-24.9%[172 µM]	-3.1%[70.6 µM]	-16.7%[138 µM]	i
CCOC(=O)C1CCN(C(=O)CC(c2ccc(OC)c(OC)c2)c2c[nH]c3c(CC)cccc23)CC1 (centres undefined)	79.4µM*	3.2%	?	i
CC(C)c1nccn1CCCNC(=O)c1ccc(N2CCC(CO)CC2)nc1	-7.0%	-0.2%	-21.7%	i
CC1(C)[C@H](Cc2cc(CCO)on2)C[C@@H]1NCc1ccccn1	2.8%[172 µM]	0.0%[70.6 µM]	-12.9%[138 µM]	i
O=C(Nc1cccc(Cl)c1)c1cc(-c2ccc[nH]2)n[nH]1	-3.1%	?	-2.8%	1.58µM*
